Bioassay records deposited in PubChem BioAssay by National Center for Advancing Translational Sciences (NCATS).
Most compounds without a hit are left out; they make up all but 4.2% or so of the library.
D1 potentiator: human D1 dopamine receptor positive modulation; HEK293 TREx D1 cells, calcium flux, dopamine EC20 potentiation; potentiation, % at 10 µM; hit rate 0.036% among 360,000; AID 504651; in the data active = potentiation above about 30%; note: 0% is about no effect
TRPV1 potentiator: enhances activation of the human vanilloid receptor TRPV1. TRPV1-expressing cells, Fluo-8 calcium influx, capsaicin EC20 potentiation. potentiation, % at 8.33 µM. hit rate 0.02% among 320,000; in the data active = potentiation above about 80%; note: 0% is about no effect
Target sequence (Q8NER1 whole entry, looked up): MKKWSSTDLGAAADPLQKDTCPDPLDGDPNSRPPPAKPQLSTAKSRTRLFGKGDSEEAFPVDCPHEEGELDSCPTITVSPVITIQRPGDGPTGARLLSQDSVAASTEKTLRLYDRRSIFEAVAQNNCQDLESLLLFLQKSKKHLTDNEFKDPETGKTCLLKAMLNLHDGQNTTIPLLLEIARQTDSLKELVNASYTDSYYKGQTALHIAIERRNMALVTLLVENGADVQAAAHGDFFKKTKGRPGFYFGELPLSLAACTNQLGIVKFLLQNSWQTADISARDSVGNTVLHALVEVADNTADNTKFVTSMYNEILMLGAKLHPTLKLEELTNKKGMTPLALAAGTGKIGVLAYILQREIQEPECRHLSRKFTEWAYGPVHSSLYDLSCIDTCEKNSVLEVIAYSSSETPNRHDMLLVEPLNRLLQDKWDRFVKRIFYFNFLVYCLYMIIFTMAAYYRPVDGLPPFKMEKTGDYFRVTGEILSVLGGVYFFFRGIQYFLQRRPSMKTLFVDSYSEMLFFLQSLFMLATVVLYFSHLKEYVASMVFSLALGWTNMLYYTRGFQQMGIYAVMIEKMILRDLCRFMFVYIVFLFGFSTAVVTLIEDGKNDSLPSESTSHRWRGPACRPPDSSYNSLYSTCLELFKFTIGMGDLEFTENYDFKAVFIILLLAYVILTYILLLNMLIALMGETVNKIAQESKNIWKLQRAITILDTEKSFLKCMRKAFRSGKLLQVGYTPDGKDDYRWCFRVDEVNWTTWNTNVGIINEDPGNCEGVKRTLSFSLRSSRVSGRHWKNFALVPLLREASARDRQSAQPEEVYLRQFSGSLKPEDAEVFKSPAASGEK
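TRPV1-expressing cells were cultured overnight at 35.5C and loaded with Fluo-8 calcium dye for 40 to 90 min at room temperature. After a 10 s baseline, compound was added and calcium influx was read kinetically for 3 min (ex 480/em 520 nm).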
TRPV1 agonist: human TRPV1 agonism | TRPV1-expressing cells, Fluo-8 calcium influx, agonist mode | Q8NER1 | activation, % at 8.33 µM | hit rate 0.19% among 320,000; in the data active = activation above about 80%; note: 0% is about no effect
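Fluo-8 calcium influx in TRPV1-expressing cells, kinetic read (ex 480/em 520 nm). Compound added and read 3 min for agonist activity, followed by capsaicin at EC20 final and 2 min further read for enhancement.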
D1 antagonist: blocks dopamine activation of the human D1 receptor; activity change, negative = inhibition, % at 10 µM; AID 504652; HEK293 TREx D1 cells, calcium flux, dopamine EC80; active compounds read low; hit rate 3.2% among 360,000; in the data active = activity change below about -30%; note: % is set by controls: 0 for no effect and ±100 for the full control effect
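HEK293 T-REx cells expressing inducible, force-coupled D1 receptor; no-wash Ca dye, 30–90 min RT. Cmpd → 180 s read at 1 Hz → EC80 DA → 180 s read.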
D1 agonist: activates the human D1 dopamine receptor. P21728. activation, % at 2 µM. HEK293 T-REx D1 cells, calcium flux, agonist mode. hit rate 1% among 360,000; in the data active = activation above about 30%; note: 0% is about no effect
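Inducible HEK293 T-REx D1 cells, force-coupled to calcium signalling, were plated at 4000 cells/well with tetracycline and held overnight at 30 C. After no-wash calcium dye loading, compound-evoked calcium rise over 180 s flagged agonists.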
An asterisk follows results filed as active; u = inconclusive; x = no result shown.

SMILES | D1 potentiator | TRPV1 potentiator | TRPV1 agonist | D1 antagonist | D1 agonist
O=C(NCCCN1CCCC1=O)c1ccc2c(c1)NC(=O)c1ccccc1S2 | x | -4.4 | 0.5 | -32.1* | 0.7
COCCNC(=O)c1ccc2nc(CCc3ccccc3)oc2c1 | -5.0 | x | x | -36.3* | 2.2
O=C(O)CCN(Cc1ccccc1)S(=O)(=O)c1ccc(Cl)cc1F | -2.4 | -0.5 | 0.7 | -37.9* | 1.6
COCCNC(=S)N1CCN(c2nc(-c3ccc(Cl)cc3)cs2)CC1 | -8.9 | 7.3 | 18.4 | -1.5 | -0.4
O=C(NCCCN1CCOCC1)c1cccc(S(=O)(=O)N2CCN(c3ccccc3)CC2)c1 | 0.7 | 14.0 | 0.1 | -1.3 | 1.9
Cc1ccc(-c2ccc(=O)n(CC(=O)NCCc3ccc(Cl)cc3)n2)cc1 | 0.1 | x | x | 4.7 | -2.4
Cc1c(NC(=O)OCCNC(=O)COc2ccc(Cl)cc2Cl)sc(=S)n1C | -9.1 | u | -7.4 | -43.3* | 14.7
Cc1ccc(N2CC(NC(=O)c3cccc(Cl)c3)CC2=O)cc1C (stereo not given) | -3.1 | x | x | x | -3.2
Cc1cc2c3ccccc3ncn2n1 | 7.5 | 3.4 | -2.3 | -38.7* | 3.4
Cc1ccc(/C=C/C(=O)N2CCN(c3ncccn3)CC2)o1 | -4.8 | 4.4 | -3.6 | -42.8* | 1.9
Cn1c(C(=O)Nc2ccc3c(c2)OCCO3)cc2sccc21 | -6.0 | -7.4 | 3.1 | 18.0 | -0.3
Cc1ccc(C(=O)Nc2nc(-c3cccnc3)cs2)o1 | -6.2 | -3.6 | 6.5 | -6.1 | 2.7
CCOc1cc(C(=O)Nc2ccc(N3CCOCC3)cc2)cc(Br)c1OC | -2.2 | 28.0 | 17.2 | 9.2 | -0.2
COc1cccc(-c2csc(N3CCN(C(=S)Nc4ccccc4C)CC3)n2)c1 | -2.6 | -4.7 | 2.3 | -32.8* | 1.0
CN1C(=O)Cc2cc([S+](=O)([O-])N3CCN([S+](=O)([O-])c4c(F)cccc4F)CC3)ccc21 | -7.0 | x | x | -12.6 | 3.3
O=C(NCc1ccco1)C1CCCN(c2nnc(-n3cccc3)s2)C1 (stereo not given) | -1.5 | 11.1 | 13.3 | -39.4* | 1.9
COc1ccc(OCc2cc(C(=O)N3CCC(c4ccccc4)CC3)no2)c(Cl)c1 | -5.2 | -1.5 | u | -3.5 | 35.2*
COC(=O)c1c(-c2cccc(OC)c2)csc1N | 3.1 | 11.1 | -3.8 | -8.1 | 1.7
O=C(CCSCc1ccccc1F)NCc1ccc(F)cc1 | 10.0 | 5.9 | 82.1* | 3.4 | 3.4
c1ccc(CN(Cc2ccccc2)c2c3c(nc4ncnn24)CCC3)cc1 | -0.9 | 11.6 | 6.8 | -5.3 | 3.0
Cc1cc2c(s1)c1cnn(Cc3cccc(F)c3F)c(=O)c1n2C | 4.9 | x | x | -9.5 | 0.7
O=C(Nc1nnc(-c2cccs2)o1)c1cccc(Oc2ccccc2)c1 | -6.0 | x | x | -16.3 | 85.0*
CN=c1scc(-c2ccccc2F)n1/N=C/c1ccc(O)c(O)c1O | -9.7 | 2.6 | -3.3 | -40.6* | 18.5
COC(=O)c1[nH]c2cc(OC)ccc2c1NC(=O)CCN1CCCCC1 | 3.2 | 7.1 | -0.5 | 0.2 | 0.7
C=CCn1c(CCC(=O)O)ccc1-c1ccccc1 | -2.0 | 6.5 | -2.9 | -56.0* | 2.6
SMILES | D1 potentiator | TRPV1 potentiator | TRPV1 agonist | D1 antagonist | D1 agonist
CCNC(=O)c1c(NC(=O)c2nc(S(=O)(=O)CC)ncc2Cl)sc2c1CCCC2 | -3.4 | x | x | -54.5* | 13.3
CCCCN(CC)C(=O)c1nn(-c2ccc(OC)cc2)c(=O)c2c1c1ccccc1n2C | 1.3 | x | x | 6.6 | 1.9
CC(=O)c1ccc(OCCOc2ccc([N+](=O)[O-])cc2)cc1 | -4.5 | 22.0 | 1.6 | -15.4 | 2.7
COC(=O)c1cnc(N2CCN(c3ccc(OC)cc3)CC2)c2ccccc12 | -0.8 | x | x | 1.9 | 1.3
O=C(NCc1cccc(Cl)c1)c1ccc(NC(=O)N2CC3CCCN3c3ccccc32)cc1 (stereo not given) | -0.6 | x | x | -11.2 | 1.7
CCN(CC)c1ccc2c(c1)oc(=O)c1c(Cl)cc(=O)oc12 | -4.8 | -27.9 | 26.7 | -38.1* | 141.8*
COc1ccc(/C=C2\CCC/C(=C\C=N\N(C)C)C2=O)cc1 | -2.0 | 0.5 | 8.0 | -35.1* | 13.5
Cc1cc(C(F)(F)F)n2ncc(C(=O)O)c2n1 | x | 0.7 | 3.5 | -31.0* | 4.4
O=C(CCCOc1ccc(Cl)cc1)N1CCCCCC1 | -4.8 | -6.1 | u | -22.0 | 10.3
CCCCN(CCCNC(=O)c1cc(Nc2ccc(OC)c(OC)c2)nc2ccccc12)Cc1ccccc1 | -1.1 | x | x | -4.3 | 0.2
CCN(CC)CCCNC(=S)N1CCN(c2nc(-c3ccc(F)cc3)cs2)CC1 | -12.7 | -10.5 | 11.9 | -45.7* | 43.3*
N#Cc1ccccc1NC(=O)CSc1ncn[nH]1 | -2.6 | x | x | -34.9* | 0.9
COc1ccc(N2CC(C(=O)OCC(=O)Nc3cccc(C)c3)CC2=O)cc1 (stereo not given) | 8.4 | 15.4 | -3.3 | -30.5* | 1.7
O=C(O)CCC(NC(=O)c1ccc(Cl)cc1)C(=O)O (stereo not given) | -3.8 | -4.7 | -3.7 | -31.9* | 1.1
CCOC(=O)c1ccc(NC(=O)N2CC3CCCN3c3ccccc32)cc1 (stereo not given) | 0.5 | x | x | 10.0 | 1.1
Fc1cccc(Cl)c1CSc1nnc(CNc2ccccc2)o1 | -11.9 | 11.7 | 4.6 | -40.7* | -0.1
O=C(O)Cn1nnc(-c2ccc(OCc3ccccc3Cl)cc2)n1 | -8.3 | 3.1 | -0.1 | 0.2 | 7.5
Cn1nc(-c2ccc(OCC(=O)Nc3ccc(Cl)cc3)cc2)c2ccccc2c1=O | -4.0 | x | x | 2.1 | 14.2
CCC(C(=O)Nc1ccc(C(=O)Nc2ccccc2C(=O)O)cc1)c1ccccc1 (stereo not given) | -4.8 | -6.1 | -0.2 | -64.9* | 2.0
O=C(CCCOc1ccc(Cl)cc1)N1CCOCC1 | -2.5 | x | x | 1.9 | 0.2
COC(=O)c1ccc(OCC2c3cc(OC)c(OC)cc3CCN2C(=O)COc2ccc(Cl)cc2)cc1 (stereo not given) | -2.7 | x | x | -10.6 | 1.7
Cc1cccc(NC(=O)c2c(N)sc3c2CCC(C)C3)c1 (stereo not given) | 1.6 | x | x | 19.0 | -2.5
CCCCCn1c(=O)[nH]c2cc(C(=O)NCc3ccc(C)cc3)ccc2c1=O | 0.4 | x | x | 4.4 | 2.4
